Measurements: PubChem BioAssay (NCI)
About 83,000 compounds went through this panel and 20% of them were active in at least one assay; those are over-represented in the sample as a whole.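 Growth was measured after 48 h exposure to one concentration of compound in 96-well plates. Values under 10 count as active.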 Activity calls are given as the source filed them.

Columns and labels:
Assay in all cases: NCI-60 one-dose screen, 48 h (100 = growth as untreated, 0 = no growth, -100 = all killed)
Settings in all cases: 10 µM unless noted
RPMI-8226 leukemia = tested on: RPMI-8226 leukemia
OVCAR-8 ovarian = tested on: OVCAR-8 ovarian
OVCAR-5 ovarian = tested on: OVCAR-5 ovarian
OVCAR-4 ovarian = tested on: OVCAR-4 ovarian
SK-OV-3 ovarian = tested on: SK-OV-3 ovarian
IGROV1 ovarian = tested on: IGROV1 ovarian
OVCAR-3 ovarian = tested on: OVCAR-3 ovarian
NCI/ADR-RES ovarian = tested on: NCI/ADR-RES ovarian
T-47D breast = tested on: T-47D breast
BT-549 breast = tested on: BT-549 breast
MDA-MB-435 melanoma = tested on: MDA-MB-435 melanoma
SW-620 colon = tested on: SW-620 colon
MCF7 breast = tested on: MCF7 breast
HCT-116 colon = tested on: HCT-116 colon
HCC-2998 colon = tested on: HCC-2998 colon
KM12 colon = tested on: KM12 colon
HS 578T breast = tested on: HS 578T breast

Measured: growth

CN1CCN(c2nc(NCCCCNc3ccnc4cc(Cl)ccc34)c3ccccc3n2)CC1
active: RPMI-8226 leukemia -8.38% | MDA-MB-435 melanoma -10.5%
inactive: OVCAR-8 ovarian 38.3% | OVCAR-5 ovarian 112% | OVCAR-4 ovarian 68.5% | SK-OV-3 ovarian 104% | IGROV1 ovarian 78.2% | OVCAR-3 ovarian 76.6% | NCI/ADR-RES ovarian 95.3% | T-47D breast 96.1% | BT-549 breast 74.6% | SW-620 colon 41.2% | MCF7 breast 51.3% | HCT-116 colon 53.1% | HCC-2998 colon 57.4% | KM12 colon 65.5%

N#CCCN=Nc1c(O)[nH]c2ccc([N+](=O)[O-])cc12
inactive: RPMI-8226 leukemia 105% | OVCAR-8 ovarian 102% | OVCAR-5 ovarian 97% | OVCAR-4 ovarian 105% | IGROV1 ovarian 99.6% | OVCAR-3 ovarian 103% | NCI/ADR-RES ovarian 104% | T-47D breast 93.1% | BT-549 breast 107% | MDA-MB-435 melanoma 111% | SW-620 colon 99.9% | MCF7 breast 86.8% | HCT-116 colon 96.5% | HCC-2998 colon 111% | KM12 colon 101%

COc1ccc(-c2nc3ccc(-c4nc5ccc(N6CCN(c7ccccc7)CC6)cc5[nH]4)cc3[nH]2)cc1OC
active: RPMI-8226 leukemia -23% | OVCAR-5 ovarian -44.1% | OVCAR-4 ovarian -49.9% | OVCAR-3 ovarian -68.3% | HS 578T breast -0.217% | T-47D breast -36.4% | MDA-MB-435 melanoma -3.15% | SW-620 colon -32.7% | MCF7 breast -85.3% | HCT-116 colon -100% | HCC-2998 colon -53.6% | KM12 colon 4.37%
inactive: SK-OV-3 ovarian 107% | IGROV1 ovarian 16.2% | NCI/ADR-RES ovarian 67.3% | BT-549 breast 52.9%

c1ccc(-c2cc3n4c(-c5ccccc5)nn(-c5ccccc5)c4cnc-3n2)cc1
inactive: RPMI-8226 leukemia 84.5% | OVCAR-8 ovarian 58.1% | OVCAR-5 ovarian 92.3% | OVCAR-4 ovarian 43.5% | SK-OV-3 ovarian 63.8% | OVCAR-3 ovarian 60.3% | HS 578T breast 31.6% | NCI/ADR-RES ovarian 84.4% | T-47D breast 54.2% | MDA-MB-435 melanoma 60.4% | SW-620 colon 52.2% | MCF7 breast 50.6% | HCT-116 colon 30.9% | HCC-2998 colon 83.9% | KM12 colon 70.6%

O=C1Nc2c(ccc(Cl)c2Cl)/C1=C\c1ccc(C(F)(F)F)cc1
inactive: RPMI-8226 leukemia 62.8% | OVCAR-8 ovarian 85.1% | OVCAR-5 ovarian 83.9% | OVCAR-4 ovarian 75.1% | IGROV1 ovarian 54.1% | OVCAR-3 ovarian 68.2% | HS 578T breast 63.9% | NCI/ADR-RES ovarian 85.8% | T-47D breast 77.2% | BT-549 breast 75.2% | MDA-MB-435 melanoma 95.4% | SW-620 colon 67.1% | MCF7 breast 52.1% | HCT-116 colon 68.2% | HCC-2998 colon 92.4% | KM12 colon 71.2%

O=C(COc1cccc(/C=C2\COc3ccc(Cl)cc3C2=O)c1)c1ccc(Cl)cc1
inactive: OVCAR-8 ovarian 91.7% | OVCAR-5 ovarian 81.1% | OVCAR-4 ovarian 90.5% | IGROV1 ovarian 38.3% | OVCAR-3 ovarian 87.4% | HS 578T breast 72.3% | NCI/ADR-RES ovarian 84% | T-47D breast 71.9% | BT-549 breast 84.7% | MDA-MB-435 melanoma 91.2% | SW-620 colon 51% | HCT-116 colon 31.1% | HCC-2998 colon 129% | KM12 colon 77.1%
active: RPMI-8226 leukemia -11.4% | MCF7 breast 0.286%

Cn1c(=O)c2c(nc3n(-c4ccc(Cl)cc4Cl)c(Sc4nc(-c5ccccc5)c(C#N)c(=O)[nH]4)cn23)n(C)c1=O
inactive: RPMI-8226 leukemia 59.3% | OVCAR-8 ovarian 34.2% | OVCAR-5 ovarian 29.3% | IGROV1 ovarian 55.6% | HS 578T breast 11.5% | NCI/ADR-RES ovarian 43.9% | T-47D breast 11.3% | BT-549 breast 72.6% | MDA-MB-435 melanoma 69.1% | SW-620 colon 30% | MCF7 breast 52.1% | HCT-116 colon 18.6% | HCC-2998 colon 78.3% | KM12 colon 84.9%
active: OVCAR-4 ovarian -33.1% | OVCAR-3 ovarian -15.5%

COc1cc(CNc2oc(-c3ccccc3)c(-c3ccccc3)c2C#N)cc(CN2CCN(C)CC2)c1O
inactive: OVCAR-8 ovarian 94.5% | OVCAR-5 ovarian 63.8% | OVCAR-4 ovarian 55% | SK-OV-3 ovarian 95.9% | IGROV1 ovarian 71.2% | OVCAR-3 ovarian 80.2% | NCI/ADR-RES ovarian 75.3% | T-47D breast 74% | BT-549 breast 76.4% | MDA-MB-435 melanoma 40.5% | SW-620 colon 31.8% | MCF7 breast 14.9% | HCT-116 colon 36.7% | HCC-2998 colon 37.4% | KM12 colon 66.7%
active: RPMI-8226 leukemia 2.73%

CCCCCCCCCCCCC[N+](C)(C)Cc1ccccc1
inactive: OVCAR-5 ovarian 24.9% | NCI/ADR-RES ovarian 90.2% | T-47D breast 15.1%
active: RPMI-8226 leukemia -50.9% | OVCAR-8 ovarian -30.5% | OVCAR-4 ovarian 8.67% | SK-OV-3 ovarian 4.31% | IGROV1 ovarian -49.9% | OVCAR-3 ovarian -61.1% | BT-549 breast -72.9% | MDA-MB-435 melanoma -73.6% | SW-620 colon -37.6% | HCT-116 colon -89.9% | HCC-2998 colon -80.5% | KM12 colon -93.6%

CSc1nc(NCc2ccccc2)c(C#N)c(-c2cccc([N+](=O)[O-])c2)n1
inactive: RPMI-8226 leukemia 100% | OVCAR-8 ovarian 95% | OVCAR-5 ovarian 90.7% | OVCAR-4 ovarian 88.5% | SK-OV-3 ovarian 97.1% | IGROV1 ovarian 99.9% | OVCAR-3 ovarian 111% | NCI/ADR-RES ovarian 95.2% | T-47D breast 82.8% | BT-549 breast 95.8% | MDA-MB-435 melanoma 99.4% | SW-620 colon 96.5% | MCF7 breast 91.8% | HCT-116 colon 87.1% | HCC-2998 colon 107% | KM12 colon 98.2%

Cc1cc(C)c2nc3nc(C)cc(C)c3c(N)c2c1
inactive: OVCAR-8 ovarian 45.3% | OVCAR-5 ovarian 28.7% | OVCAR-4 ovarian 33.6% | SK-OV-3 ovarian 25.4% | OVCAR-3 ovarian 26.5% | HS 578T breast 24.3% | NCI/ADR-RES ovarian 30.9% | T-47D breast 37.8% | BT-549 breast 56.1% | MDA-MB-435 melanoma 29.5% | SW-620 colon 16.2% | HCT-116 colon 13.9% | HCC-2998 colon 10.7% | KM12 colon 22.3%
active: RPMI-8226 leukemia -13.5% | MCF7 breast 8.2%

OC(COc1cccc2ccccc12)CN1CCN(c2ccccc2Cl)CC1 (stereo not given)
inactive: OVCAR-8 ovarian 98.4% | OVCAR-5 ovarian 85.3% | OVCAR-4 ovarian 92.7% | SK-OV-3 ovarian 89.2% | IGROV1 ovarian 117% | OVCAR-3 ovarian 101% | HS 578T breast 107% | NCI/ADR-RES ovarian 89.4% | T-47D breast 74.5% | BT-549 breast 106% | MDA-MB-435 melanoma 100% | SW-620 colon 88.5% | MCF7 breast 105% | HCT-116 colon 71.4% | KM12 colon 99.7%

CCC(=O)c1ccc(Cl)s1
inactive: RPMI-8226 leukemia 104% | OVCAR-5 ovarian 105% | OVCAR-4 ovarian 109% | SK-OV-3 ovarian 114% | IGROV1 ovarian 118% | OVCAR-3 ovarian 112% | HS 578T breast 103% | NCI/ADR-RES ovarian 104% | T-47D breast 105% | BT-549 breast 90.5% | MDA-MB-435 melanoma 114% | SW-620 colon 104% | MCF7 breast 97.8% | HCT-116 colon 101% | HCC-2998 colon 102% | KM12 colon 107%

COc1cc2nnc3c4cccnc4[nH]c3c2cc1OC
inactive: OVCAR-5 ovarian 75% | OVCAR-4 ovarian 29.8% | SK-OV-3 ovarian 81.7% | OVCAR-3 ovarian 30.5% | HS 578T breast 58.5% | NCI/ADR-RES ovarian 23.4% | T-47D breast 24.5% | BT-549 breast 72.9% | MDA-MB-435 melanoma 49.7% | HCC-2998 colon 88% | KM12 colon 32%
active: OVCAR-8 ovarian -15.2% | SW-620 colon 9.61% | MCF7 breast 2.75% | HCT-116 colon 5.66%

N#Cc1c(-c2ccc(Cl)cc2)nc(N=Nc2c(O)[nH]c3ccc(Cl)cc23)nc1N1CCOCC1
inactive: RPMI-8226 leukemia 119% | OVCAR-5 ovarian 98.9% | OVCAR-4 ovarian 99.8% | SK-OV-3 ovarian 96.1% | IGROV1 ovarian 92.5% | OVCAR-3 ovarian 115% | HS 578T breast 94% | NCI/ADR-RES ovarian 88.3% | T-47D breast 99.8% | BT-549 breast 92.1% | MDA-MB-435 melanoma 97.5% | SW-620 colon 91.8% | MCF7 breast 97.9% | HCT-116 colon 93.2% | HCC-2998 colon 96.3% | KM12 colon 101%
